# Measurements from PubChem BioAssay (Tox21).
# Records with an inconclusive call do not appear. Unmarked numbers belong to inactive results. Active and inactive are the calls of the source. Unless noted, the call rests on the fitted dose curve; in most records, active means well fitted curve in the direction sought with a large enough effect in the repeat runs; inconclusive means weak or mixed curves; inactive means no such curve, though single readings can be large; an effect the other way counts as inactive or inconclusive.
# System: not listed separately
# Test: qHTS assay to identify small molecule antagonists of the retinoid-related orphan receptor gamma (ROR-gamma) signaling pathway - cell viability counter screen (AID 1159520); further: on the % scale 0 is the no-effect control and ±100 the full control effect; nearly all actives have a fitted effect of over 50% in size
# Conditions: Tet-on RORgamma CHO cells viability, ATP luminescence, 16 h; series mostly up to 92.4 µM; activity, negative = cytotoxicity: at the top concentration
# Procedure, shortened: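 Tet-on ROR gamma CHO cells (1,000/well) were plated 4 hr, given compounds in DMSO for 2 hr at 37 C, then induced with 1 uM final doxycycline for 16 hr. Viability was read as ATP by CellTiter-Glo luminescence after 30 min.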
SMILES,Potency,"activity, negative = cytotoxicity"
Cc1cccc(O)c1C,inactive,–
CCOC(=O)C(C)C(C)=O (centres undefined),–,4.98%
CO[Si](OC)(OC)c1ccccc1,–,-1.5%
CCN(CC)C(=O)Nc1ccc(OCC(O)CNC(C)(C)C)c(C(C)=O)c1 (centres undefined),–,2.9% [at 42.5 µM]
CC(C)(C)NCC(O)COc1ccccc1OCC1CCCO1 (centres undefined),–,2.14% [at 42.5 µM]
COC(=O)c1cccc(C(=O)OC)c1,inactive,–
CC(C)(C)NCC(O)c1cc(O)cc(O)c1 (centres undefined),–,-1.18% [at 42.5 µM]
O=Cc1ccc(Cl)cc1,–,0.518%
CC1COc2c(N3CCN(C)CC3)c(F)cc3c(=O)c(C(=O)O)cn1c23 (centres undefined),–,-0.714% [at 42.5 µM]
O=C(Oc1ccccc1)c1ccccc1O,inactive,–
C=CS(=O)(=O)O,–,1.18%
CC(=O)OCC1=C(C(=O)O)N2C(=O)[C@@H](NC(=O)Cc3cccs3)[C@H]2SC1,–,3.54% [at 42.5 µM]
NNCCc1ccccc1,inactive,–
O=C(Cl)c1cccc(C(=O)Cl)c1,inactive,–
COC(=O)/C=C/c1ccccc1,inactive,–
O=c1n(CC2CO2)c(=O)n(CC2CO2)c(=O)n1CC1CO1 (centres undefined),inactive,–
O=C(O)Cn1cnnn1,–,2.91% [at 42.5 µM]
CN1C(=O)c2ccc([N+](=O)[O-])cc2C1=O,–,4.97%
Cc1cccc([N+](=O)[O-])c1C(=O)O,–,1.39%

SMILES,Potency,"activity, negative = cytotoxicity"
Cc1scc2c1N(C(=O)CN1CCN(C)CC1)c1ccccc1NC2=O,–,1.94% [at 42.5 µM]
CC(C)(C)NC(=O)[C@@H]1CN(Cc2cccnc2)CCN1C[C@@H](O)C[C@@H](Cc1ccccc1)C(=O)N[C@H]1c2ccccc2C[C@H]1O,inactive,–
C/C=C/c1ccc(OCC)c(O)c1,inactive,–
CC(C)C(=O)c1c(C(C)C)nn2ccccc12,–,-0.259% [at 42.5 µM]
CCC[C@H](N[C@@H](C)C(=O)N1[C@H](C(=O)O)C[C@@H]2CCCC[C@@H]21)C(=O)OCC,inactive,–
NC(Cc1ccc(Cl)cc1)C(=O)O (centres undefined),–,3.35% [at 0.349 µM]
O=C1NCC2(CCN(CCc3ccccc3)CC2)O1,–,0.581% [at 42.5 µM]
CC1COC(=O)O1 (centres undefined),inactive,–
CCCN[C@H]1CCc2nc(N)sc2C1,inactive,–
C[N+]1([O-])CCOCC1,–,3.69%
CC(C)CCOCc1ccccc1,–,7.78%
O=C(O)c1cccc(C(=O)O)c1,inactive,–
COc1cc(C(=S)N2CCOCC2)ccc1O,–,-0.0876% [at 42.5 µM]
CCCNC(C)C(=O)Nc1ccccc1C (centres undefined),–,1.26% [at 42.5 µM]
c1ccc2n[nH]nc2c1,inactive,–
CC1=C(C=O)C(C)(C)CC=C1,–,3.82%
CCOc1ccccc1C(N)=O,inactive,–
O=C(O)CCc1ccccc1,–,4.42%
CC(N)=O,–,0.269% [at 240 µM]

# Target: Nuclear receptor ROR-gamma (Homo sapiens) (UniProt P51449)
# Test: qHTS assay to identify small molecule antagonists of the retinoid-related orphan receptor gamma (ROR-gamma) signaling pathway (AID 1159521;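 further: CHO cells with doxycycline inducible ROR-gamma driving an RORE luciferase reporter; top concentration of the series differs between compounds; on the % scale 0 is the no-effect control and ±100 the full control effect; nearly all actives have a fitted effect of over 50% in size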)
# Conditions: Tet-on RORgamma CHO cells, RORE-luciferase, 16 h; series mostly up to 92.4 µM; activity change, negative = inhibition: at the top concentration
# Procedure, shortened: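 CHO Tet-on RORγ, RORE-luc reporter. Cpd 2 h pre-incubation, then dox hyclate 1 uM final, 16 h, 37 C/5% CO2. ONE-Glo luminescence; decrease = antagonist.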
SMILES,Potency,"activity change, negative = inhibition"
Cc1cccc(O)c1C,inactive,–
CCOC(=O)C(C)C(C)=O (centres undefined),–,2.62%
CO[Si](OC)(OC)c1ccccc1,–,-3.56%
CCN(CC)C(=O)Nc1ccc(OCC(O)CNC(C)(C)C)c(C(C)=O)c1 (centres undefined),–,-3.11% [at 42.5 µM]
CC(C)(C)NCC(O)COc1ccccc1OCC1CCCO1 (centres undefined),–,-1.51% [at 42.5 µM]
COC(=O)c1cccc(C(=O)OC)c1,inactive,–
CC(C)(C)NCC(O)c1cc(O)cc(O)c1 (centres undefined),–,4.31% [at 42.5 µM]
O=Cc1ccc(Cl)cc1,–,-14.6%
CC1COc2c(N3CCN(C)CC3)c(F)cc3c(=O)c(C(=O)O)cn1c23 (centres undefined),–,25.7% [at 42.5 µM]
O=C(Oc1ccccc1)c1ccccc1O,inactive,–
C=CS(=O)(=O)O,–,0.57%
CC(=O)OCC1=C(C(=O)O)N2C(=O)[C@@H](NC(=O)Cc3cccs3)[C@H]2SC1,–,1.39% [at 42.5 µM]
NNCCc1ccccc1,inactive,–
O=C(Cl)c1cccc(C(=O)Cl)c1,inactive,–
COC(=O)/C=C/c1ccccc1,inactive,–
O=c1n(CC2CO2)c(=O)n(CC2CO2)c(=O)n1CC1CO1 (centres undefined),–,-29.2%
O=C(O)Cn1cnnn1,–,33.5% [at 42.5 µM]
CN1C(=O)c2ccc([N+](=O)[O-])cc2C1=O,–,-18.5%
Cc1cccc([N+](=O)[O-])c1C(=O)O,–,42.7%

SMILES,Potency,"activity change, negative = inhibition"
Cc1scc2c1N(C(=O)CN1CCN(C)CC1)c1ccccc1NC2=O,–,72.9% [at 42.5 µM]
CC(C)(C)NC(=O)[C@@H]1CN(Cc2cccnc2)CCN1C[C@@H](O)C[C@@H](Cc1ccccc1)C(=O)N[C@H]1c2ccccc2C[C@H]1O,inactive,–
C/C=C/c1ccc(OCC)c(O)c1,inactive,–
CC(C)C(=O)c1c(C(C)C)nn2ccccc12,–,0.775% [at 42.5 µM]
CCC[C@H](N[C@@H](C)C(=O)N1[C@H](C(=O)O)C[C@@H]2CCCC[C@@H]21)C(=O)OCC,inactive,–
NC(Cc1ccc(Cl)cc1)C(=O)O (centres undefined),–,14.9% [at 0.35 µM]
O=C1NCC2(CCN(CCc3ccccc3)CC2)O1,–,14.1% [at 42.5 µM]
CC1COC(=O)O1 (centres undefined),inactive,–
CCCN[C@H]1CCc2nc(N)sc2C1,inactive,–
C[N+]1([O-])CCOCC1,–,-0.728%
CC(C)CCOCc1ccccc1,–,16.9%
O=C(O)c1cccc(C(=O)O)c1,inactive,–
COc1cc(C(=S)N2CCOCC2)ccc1O,–,9.18% [at 42.5 µM]
CCCNC(C)C(=O)Nc1ccccc1C (centres undefined),–,29.3% [at 42.5 µM]
c1ccc2n[nH]nc2c1,–,-14%
CC1=C(C=O)C(C)(C)CC=C1,–,0.34%
CCOc1ccccc1C(N)=O,inactive,–
O=C(O)CCc1ccccc1,–,16.1%
CC(N)=O,–,5.63% [at 240 µM]

# System: not listed separately
# Test: qHTS assay to identify small molecule agonists of the AP-1 signaling pathway - cell viability counter screen (AID 1159525; calls by dose curve; further: nearly all actives have a fitted effect of over 55% in size)
# Conditions: ME-180 AP-1-bla cells viability, ATP luminescence, 5 h; series mostly up to 76.8 µM; viability change, negative = cytotoxic: at the top concentration
# Procedure, shortened: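 ME-180 AP-1-bla, 2500 cells/well, Opti-MEM + 0.5% dialyzed FBS; overnight 37 °C; cpd 15-pt titration, 5 h 37 °C; CellTiter-Glo 30 min RT; luminescence read; normalised to TOAB and DMSO controls.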
SMILES,Potency,"viability change, negative = cytotoxic"
Cc1cccc(O)c1C,inactive,–
CCOC(=O)C(C)C(C)=O (centres undefined),–,-7.94%
CO[Si](OC)(OC)c1ccccc1,–,0.0678%
CCN(CC)C(=O)Nc1ccc(OCC(O)CNC(C)(C)C)c(C(C)=O)c1 (centres undefined),–,5.97% [at 35.3 µM]
CC(C)(C)NCC(O)COc1ccccc1OCC1CCCO1 (centres undefined),–,1.41% [at 35.3 µM]
COC(=O)c1cccc(C(=O)OC)c1,inactive,–
CC(C)(C)NCC(O)c1cc(O)cc(O)c1 (centres undefined),–,1.3% [at 35.3 µM]
O=Cc1ccc(Cl)cc1,–,-17.4%
CC1COc2c(N3CCN(C)CC3)c(F)cc3c(=O)c(C(=O)O)cn1c23 (centres undefined),–,14.5% [at 35.3 µM]
O=C(Oc1ccccc1)c1ccccc1O,inactive,–
C=CS(=O)(=O)O,–,1.79%
CC(=O)OCC1=C(C(=O)O)N2C(=O)[C@@H](NC(=O)Cc3cccs3)[C@H]2SC1,–,-1.18% [at 35.3 µM]
NNCCc1ccccc1,inactive,–
O=C(Cl)c1cccc(C(=O)Cl)c1,inactive,–
COC(=O)/C=C/c1ccccc1,inactive,–
O=c1n(CC2CO2)c(=O)n(CC2CO2)c(=O)n1CC1CO1 (centres undefined),inactive,–
O=C(O)Cn1cnnn1,–,-0.276% [at 35.3 µM]
CN1C(=O)c2ccc([N+](=O)[O-])cc2C1=O,–,-4.7%
Cc1cccc([N+](=O)[O-])c1C(=O)O,–,3.95%

SMILES,Potency,"viability change, negative = cytotoxic"
Cc1scc2c1N(C(=O)CN1CCN(C)CC1)c1ccccc1NC2=O,–,-0.461% [at 35.3 µM]
CC(C)(C)NC(=O)[C@@H]1CN(Cc2cccnc2)CCN1C[C@@H](O)C[C@@H](Cc1ccccc1)C(=O)N[C@H]1c2ccccc2C[C@H]1O,inactive,–
C/C=C/c1ccc(OCC)c(O)c1,inactive,–
CC(C)C(=O)c1c(C(C)C)nn2ccccc12,–,3.13% [at 35.3 µM]
CCC[C@H](N[C@@H](C)C(=O)N1[C@H](C(=O)O)C[C@@H]2CCCC[C@@H]21)C(=O)OCC,inactive,–
NC(Cc1ccc(Cl)cc1)C(=O)O (centres undefined),–,-2.41% [at 0.29 µM]
O=C1NCC2(CCN(CCc3ccccc3)CC2)O1,–,2.47% [at 35.3 µM]
CC1COC(=O)O1 (centres undefined),inactive,–
CCCN[C@H]1CCc2nc(N)sc2C1,inactive,–
C[N+]1([O-])CCOCC1,–,-2.1%
CC(C)CCOCc1ccccc1,–,1.08%
O=C(O)c1cccc(C(=O)O)c1,inactive,–
COc1cc(C(=S)N2CCOCC2)ccc1O,–,6.56% [at 35.3 µM]
CCCNC(C)C(=O)Nc1ccccc1C (centres undefined),–,8.76% [at 35.3 µM]
c1ccc2n[nH]nc2c1,inactive,–
CC1=C(C=O)C(C)(C)CC=C1,–,8.46%
CCOc1ccccc1C(N)=O,inactive,–
O=C(O)CCc1ccccc1,–,2.67%
CC(N)=O,–,2.18% [at 200 µM]
